Screens as filed in PubChem BioAssay.
RecA splice inh = inhibitors of M. tuberculosis RecA intein splicing; cell-free RecA intein splicing, fluorescence; AID 2221; P9WHJ3; 0.75% of 290,000 active; inhibition, % (no concentration beside the values); in the data active = inhibition above about 30%;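 also: 0% = vehicle wells and 100% = reference inhibitor control wells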
GDH-TPI counter-1 = inhibits GDH-TPI coupling enzymes, artifact for Mtb FBA screen. AID 588335. GDH-TPI coupled enzyme counterscreen, NADH absorbance. inhibition, % at 4.8 µM. 1.2% of 360,000 active; in the data active = inhibition above about 30%;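 also: 0% = DMSO wells and 100% = wells lacking the enzyme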
Mtb FBA inh = inhibitors of M. tuberculosis fructose-bisphosphate aldolase; P9WQA3; purified M. tuberculosis FBA, fluorescence read-out; inhibition, % at 1 µM; 2.3% of 360,000 active;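 also: 0% = vehicle and 100% = reference inhibitor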
UGM FP inh = inhibitors of M. tuberculosis UDP-galactopyranose mutase; purified UGM, fluorescence polarization probe displacement; inhibition, % at 10 µM; 0.06% of 320,000 active; in the data active = inhibition above about 10%, passing the limit was not always enough
Vc quorum ag = quorum light induction in luxS cqsA deficient V. cholerae. activation, % at 18.7 µM. AID 588436. 0.16% of 350,000 active. V. cholerae BH1578 lux reporter, luminescence, 6 h; in the data active = activation mostly above about 9.7%, no sharp cut-off
Rv3671c inh = inhibits the M. tuberculosis serine protease Rv3671c; P9WHR9; inhibition, % at 5.96 µM; 0.048% of 320,000 active; AID 2606; in the data active = inhibition above about 38%;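 also: extracellular domain of Rv3671c used as enzyme; 0% = enzyme with DMSO and 100% = no enzyme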
Target sequence (P9WHR9 whole entry, looked up, the tested form may be a part): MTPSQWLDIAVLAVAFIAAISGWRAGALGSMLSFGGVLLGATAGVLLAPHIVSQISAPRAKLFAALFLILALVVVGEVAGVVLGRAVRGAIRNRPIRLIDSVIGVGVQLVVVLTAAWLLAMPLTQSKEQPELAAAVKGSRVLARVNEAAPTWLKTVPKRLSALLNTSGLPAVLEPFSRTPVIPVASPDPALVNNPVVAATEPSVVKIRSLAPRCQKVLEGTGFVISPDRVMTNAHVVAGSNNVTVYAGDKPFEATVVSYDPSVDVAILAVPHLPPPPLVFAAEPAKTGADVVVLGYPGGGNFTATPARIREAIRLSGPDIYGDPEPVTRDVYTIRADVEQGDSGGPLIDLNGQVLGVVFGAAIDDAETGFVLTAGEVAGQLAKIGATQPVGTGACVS
Mtb FBA inh conf = confirmation of M. tuberculosis fructose-bisphosphate aldolase inhibitors | shares compounds with Mtb FBA inh | purified M. tuberculosis FBA, fluorescence read-out | inhibition, % at 1 µM | 78% of 5,600 active | AID 651616;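 also: 0% = vehicle wells and 100% = reference inhibitor wells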
GDH-TPI counter-2 = counter-screen for M. tuberculosis FBA inhibitors: GDH-TPI coupled enzyme inhibition; AID 652141; shares compounds with Mtb FBA inh; 81% of 5,600 active; GDH-TPI coupled enzyme counterscreen, fluorescence; inhibition, % at 1 µM; in the data active = inhibition above about 10%
* hit, by the source's call. Rows were chosen to be rich in hits. Some 4.1% of all compounds tested hit in one or more screens of this group. Rule as the data show it, unless noted: active = inhibition above about 27%; inactive = the rest.

Screening COc1cccc2[nH]c(C(=O)NCCCN3CCCC3=O)cc12 returned RecA splice inh -1.3, GDH-TPI counter-1 -0.8, Mtb FBA inh 59.0*, UGM FP inh -0.4, Vc quorum ag -0.4, Rv3671c inh -5.8, Mtb FBA inh conf 142.6* and GDH-TPI counter-2 115.5*.
CCN(CC)CCNC(=O)c1ccccc1N was read as RecA splice inh -2.3, GDH-TPI counter-1 -4.5, Mtb FBA inh 59.9*, UGM FP inh -0.7, Vc quorum ag 0.7, Rv3671c inh -2.7, Mtb FBA inh conf 140.2* and GDH-TPI counter-2 121.1*.
Screening CC(C)CC(N)c1csc(Nc2ncccn2)n1 (stereo unspecified) returned GDH-TPI counter-1 -8.4, Mtb FBA inh 1.9 and Vc quorum ag -0.2.
For O=C(Oc1cccc(C(=S)N2CCOCC2)c1)c1ccc([N+](=O)[O-])cc1[N+](=O)[O-] the results were RecA splice inh 4.8, GDH-TPI counter-1 5.2, Mtb FBA inh 0.7, UGM FP inh -2.6, Vc quorum ag inactive and Rv3671c inh 2.2.
O=C(/C=C\c1ccco1)Nc1nc(-c2ccccc2)cs1 was read as RecA splice inh 2.7, GDH-TPI counter-1 10.0, Mtb FBA inh -2.1, UGM FP inh 1.4, Vc quorum ag -0.1 and Rv3671c inh 2.3.
`COc1ccc2oc(C(=O)OCc3nnc(-c4ccccc4)o3)c(C)c2c1` gave RecA splice inh -2.7, GDH-TPI counter-1 13.4, Mtb FBA inh 5.1, UGM FP inh 3.4, Vc quorum ag inactive and Rv3671c inh 1.0.
`O=c1[nH]c2cc(O)ccc2c2ccccc12` gave GDH-TPI counter-1 14.7, Mtb FBA inh 16.9 and Vc quorum ag inactive.
Cc1nc(N)sc1C(=O)N/N=C/c1ccc([N+](=O)[O-])cc1 was read as RecA splice inh -0.8, GDH-TPI counter-1 22.9, Mtb FBA inh 1.8, UGM FP inh 0.9, Vc quorum ag 0.6 and Rv3671c inh 3.7.
Cc1ccc2[nH]c3c(N4CCOCC4)ncnc3c2c1 was read as RecA splice inh 0.5, GDH-TPI counter-1 21.1, Mtb FBA inh 82.3*, UGM FP inh 1.0, Vc quorum ag -0.6, Rv3671c inh 0.4, Mtb FBA inh conf 178.4* and GDH-TPI counter-2 144.8*.
CCCc1cc(=O)[nH]c(SCC(=O)Nc2sc3c(c2C#N)CCC(C)C3)n1 (stereo unspecified) was read as RecA splice inh -1.6, GDH-TPI counter-1 4.4, Mtb FBA inh 37.4*, UGM FP inh 0.9, Vc quorum ag inactive, Rv3671c inh 0.5, Mtb FBA inh conf 98.8* and GDH-TPI counter-2 73.4*.
`CCC(=O)c1ccccc1OCCCn1cncn1` gave GDH-TPI counter-1 7.3, Mtb FBA inh 27.0*, UGM FP inh 1.8, Vc quorum ag 10.0, Rv3671c inh -7.2, Mtb FBA inh conf 112.2* and GDH-TPI counter-2 83.6*.
`COc1ccc(-c2ccc(-c3noc(C)n3)c(OC)n2)cc1` gave RecA splice inh 1.5, GDH-TPI counter-1 12.8, Mtb FBA inh 73.7*, UGM FP inh 6.2, Vc quorum ag -5.6, Rv3671c inh -9.0, Mtb FBA inh conf 92.9* and GDH-TPI counter-2 87.8*.
For CCCC(=O)N1CCC1(C)C(=O)Nc1ccc2nc(C)ccc2c1 (stereo unspecified) the results were GDH-TPI counter-1 2.2, Mtb FBA inh 8.7 and Vc quorum ag -0.7.
COc1ccc(-c2[nH]nc3c2C(c2ccc(OC(=O)N4CCOCC4)cc2)C(C#N)=C(N)O3)cc1 (stereo unspecified) was read as UGM FP inh -1.6 and Rv3671c inh -8.6.
For O=c1oc(C2(O)CCCCC2)cc2ccc(/C=C/c3ccc(F)cc3)cc12 the results were GDH-TPI counter-1 8.3, Mtb FBA inh 31.6*, UGM FP inh -3.2, Vc quorum ag 0.0, Rv3671c inh 3.0, Mtb FBA inh conf 34.4* and GDH-TPI counter-2 24.0*.
Screening CCNC(=O)/C(C#N)=C/c1c(N2CCOCC2)nc2ccccn2c1=O returned RecA splice inh -73.3, GDH-TPI counter-1 4.5, Mtb FBA inh 42.2*, UGM FP inh -1.6, Vc quorum ag -0.3, Rv3671c inh 1.6, Mtb FBA inh conf 175.8* and GDH-TPI counter-2 135.7*.
Cc1ccc(-c2cc(C(=O)N3CCOCC3)c3ccccc3n2)cc1 was read as RecA splice inh -1.5, GDH-TPI counter-1 5.9, Mtb FBA inh 16.2, UGM FP inh 2.8, Vc quorum ag 4.8 and Rv3671c inh 3.0.
`CCc1cc(=O)oc2cc(C)cc(OCC(=O)NCc3cccnc3)c12` gave RecA splice inh -0.4, GDH-TPI counter-1 -0.8, Mtb FBA inh 71.6*, UGM FP inh -1.6, Vc quorum ag -0.2, Rv3671c inh 0.8, Mtb FBA inh conf active and GDH-TPI counter-2 active.
`COc1ccc([C@H]2C[C@H](O)[C@@H](n3cc(COC(=O)c4ccccc4)nn3)CN2C(=O)C2CCCCC2)cc1` gave GDH-TPI counter-1 -15.1, Mtb FBA inh 0.5 and Vc quorum ag -0.4.
`O=c1oc2ccccc2c2c1ccc1ccccc12` gave GDH-TPI counter-1 13.6, Mtb FBA inh 28.6*, Vc quorum ag 1.5, Mtb FBA inh conf 51.4* and GDH-TPI counter-2 42.8*.
For Cn1cc(-c2cccc(Cl)c2)cc(C#N)c1=O the results were RecA splice inh 1.4, GDH-TPI counter-1 13.6, Mtb FBA inh 43.6*, UGM FP inh -2.9, Vc quorum ag -0.7, Rv3671c inh -1.8, Mtb FBA inh conf 61.6* and GDH-TPI counter-2 42.5*.
Cc1cccc2c1-c1sc(C(=O)Nc3cccnc3)cc1CO2 was read as RecA splice inh -16.3, GDH-TPI counter-1 -0.9, Mtb FBA inh 100.7*, UGM FP inh -2.4, Vc quorum ag inactive, Rv3671c inh -32.1, Mtb FBA inh conf 1.1 and GDH-TPI counter-2 -4.0.
For CCCOc1ccc(CNC(=O)c2ccc3c(c2)N(CC)CCS3)cc1 the results were RecA splice inh -1.2, GDH-TPI counter-1 1.0, Mtb FBA inh 74.9*, UGM FP inh 3.5, Vc quorum ag -1.3, Rv3671c inh 17.4, Mtb FBA inh conf 156.7* and GDH-TPI counter-2 99.5*.
`CCN(CC)CCNC(=O)CNC(=O)c1nn(-c2ccc(OC)c(OC)c2)c(=O)c2ccccc12` gave RecA splice inh 4.9, GDH-TPI counter-1 13.0, Mtb FBA inh 0.7, UGM FP inh 1.4, Vc quorum ag -0.9 and Rv3671c inh 1.1.
N#Cc1ccc(OCC(=O)NNC(=O)C2CCCCC2)cc1 was read as GDH-TPI counter-1 7.6, Mtb FBA inh 29.9*, UGM FP inh -0.6, Vc quorum ag -0.5, Rv3671c inh 5.6, Mtb FBA inh conf 2.4 and GDH-TPI counter-2 0.4.
Screening O=C(CCCC(=O)N(CC(=O)NC1CCCC1)Cc1ccccc1)Nc1ccccn1 returned RecA splice inh -0.5, GDH-TPI counter-1 -5.7, Mtb FBA inh -0.8, UGM FP inh -1.7, Vc quorum ag -0.5 and Rv3671c inh 0.6.
